Assay in all cases: DAPPL (digital affinity profiling via proximity ligation, sequencing); 10 mM Tris-HCl pH 7.5, 50 mM NaCl, 1 mM DTT, 4% glycerol, room temperature, 30 min; GST-TFs on glutathione beads, 16-mer random dsDNA library, 0.1% formaldehyde crosslink after washing; high values mean tight binding
Experiment [1] deals with T1, FLI1 (Homo sapiens, UniProt Q01543 1-452).
T1 sequence: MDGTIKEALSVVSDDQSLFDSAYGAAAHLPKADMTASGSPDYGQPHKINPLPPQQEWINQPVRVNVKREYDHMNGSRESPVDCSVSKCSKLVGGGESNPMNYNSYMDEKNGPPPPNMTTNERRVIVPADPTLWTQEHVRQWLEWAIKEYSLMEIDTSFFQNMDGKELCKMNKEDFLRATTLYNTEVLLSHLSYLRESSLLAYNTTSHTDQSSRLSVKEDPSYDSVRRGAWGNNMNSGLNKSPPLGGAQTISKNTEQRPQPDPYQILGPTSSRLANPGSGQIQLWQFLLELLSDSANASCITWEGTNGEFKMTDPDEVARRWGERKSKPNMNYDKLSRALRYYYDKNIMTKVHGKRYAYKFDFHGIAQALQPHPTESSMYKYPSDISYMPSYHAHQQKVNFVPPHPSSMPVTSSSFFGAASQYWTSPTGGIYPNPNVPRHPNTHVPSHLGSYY
To be noted: protein: recombinant; tags: N-terminal GST; dsDNA, one strand shown. A digest of the protocol:
(§1)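 Pools of DNA-barcoded human transcription factors, expressed in yeast as GST fusions on glutathione beads and combined with a tag-only sample, were incubated with 200 nmole of a 16-mer random double-stranded DNA library. Incubation took 30 min at room temperature in Tris/NaCl/DTT/glycerol buffer and was followed by washing, 0.1% formaldehyde crosslinking, proximity ligation (BsaI/T4 ligase, 1 h, 37 °C), PCR amplification and sequencing on an Illumina NextSeq500. Binding signal is the ratio of a hexamer's read frequency for a factor to its frequency for the tag-only sample.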

Experiment [2] concerns the target T2, ELK1 (Homo sapiens, UniProt P19419 1-428).
T2 sequence: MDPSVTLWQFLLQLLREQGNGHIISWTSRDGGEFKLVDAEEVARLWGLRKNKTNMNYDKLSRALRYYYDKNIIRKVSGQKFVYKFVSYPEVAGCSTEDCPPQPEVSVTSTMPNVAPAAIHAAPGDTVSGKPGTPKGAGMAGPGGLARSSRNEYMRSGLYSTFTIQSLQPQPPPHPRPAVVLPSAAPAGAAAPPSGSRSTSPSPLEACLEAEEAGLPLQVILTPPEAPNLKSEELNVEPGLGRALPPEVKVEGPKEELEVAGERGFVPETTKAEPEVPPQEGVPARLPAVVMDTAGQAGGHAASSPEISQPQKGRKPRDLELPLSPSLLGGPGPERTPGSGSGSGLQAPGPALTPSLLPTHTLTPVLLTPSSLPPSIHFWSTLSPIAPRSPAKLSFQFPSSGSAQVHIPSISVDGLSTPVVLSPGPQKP
To be noted: protein: recombinant; tags: N-terminal GST; dsDNA, one strand shown. An outline of the steps: as §1

Experiment [3] deals with T3, GABPA (Homo sapiens, UniProt Q06546 1-454).
T3 sequence: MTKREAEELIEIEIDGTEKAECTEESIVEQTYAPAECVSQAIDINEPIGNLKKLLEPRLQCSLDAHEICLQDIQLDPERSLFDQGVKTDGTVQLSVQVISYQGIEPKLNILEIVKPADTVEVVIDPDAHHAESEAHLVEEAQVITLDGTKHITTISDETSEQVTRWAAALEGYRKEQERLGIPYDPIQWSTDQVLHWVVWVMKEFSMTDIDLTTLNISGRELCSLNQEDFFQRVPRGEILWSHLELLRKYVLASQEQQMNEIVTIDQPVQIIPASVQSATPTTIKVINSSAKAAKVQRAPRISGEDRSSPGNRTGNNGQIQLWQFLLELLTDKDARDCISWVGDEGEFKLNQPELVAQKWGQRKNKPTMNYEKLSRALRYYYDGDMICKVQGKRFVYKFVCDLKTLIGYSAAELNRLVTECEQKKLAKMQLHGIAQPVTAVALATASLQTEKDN
To be noted: protein: recombinant; tags: N-terminal GST; dsDNA, one strand shown. An outline of the steps:
as §1

For experiment [4], the target named is T4, ERG (Homo sapiens, UniProt P11308 1-479).
T4 sequence: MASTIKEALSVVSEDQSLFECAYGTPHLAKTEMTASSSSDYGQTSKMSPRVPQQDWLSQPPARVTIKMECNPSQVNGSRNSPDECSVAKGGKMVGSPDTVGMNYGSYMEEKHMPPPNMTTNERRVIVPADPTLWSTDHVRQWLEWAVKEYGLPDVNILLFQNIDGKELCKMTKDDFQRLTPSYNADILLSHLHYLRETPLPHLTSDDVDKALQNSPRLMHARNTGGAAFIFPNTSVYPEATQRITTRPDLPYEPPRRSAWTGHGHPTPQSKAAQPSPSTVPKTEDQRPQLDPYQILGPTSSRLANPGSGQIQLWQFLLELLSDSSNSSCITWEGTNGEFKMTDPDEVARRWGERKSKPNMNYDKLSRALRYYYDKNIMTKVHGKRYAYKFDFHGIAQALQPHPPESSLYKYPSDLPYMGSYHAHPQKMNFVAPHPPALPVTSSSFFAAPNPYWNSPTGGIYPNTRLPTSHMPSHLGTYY
To be noted: protein: recombinant; tags: N-terminal GST; dsDNA, one strand shown. An outline of the steps:
as §1

Experiment [5] deals with ELF1 (Homo sapiens, UniProt P32519 1-619). To be noted: protein: recombinant; tags: N-terminal GST; dsDNA, one strand shown. A digest of the protocol: as §1
Sequence of ELF1 (P32519 whole entry): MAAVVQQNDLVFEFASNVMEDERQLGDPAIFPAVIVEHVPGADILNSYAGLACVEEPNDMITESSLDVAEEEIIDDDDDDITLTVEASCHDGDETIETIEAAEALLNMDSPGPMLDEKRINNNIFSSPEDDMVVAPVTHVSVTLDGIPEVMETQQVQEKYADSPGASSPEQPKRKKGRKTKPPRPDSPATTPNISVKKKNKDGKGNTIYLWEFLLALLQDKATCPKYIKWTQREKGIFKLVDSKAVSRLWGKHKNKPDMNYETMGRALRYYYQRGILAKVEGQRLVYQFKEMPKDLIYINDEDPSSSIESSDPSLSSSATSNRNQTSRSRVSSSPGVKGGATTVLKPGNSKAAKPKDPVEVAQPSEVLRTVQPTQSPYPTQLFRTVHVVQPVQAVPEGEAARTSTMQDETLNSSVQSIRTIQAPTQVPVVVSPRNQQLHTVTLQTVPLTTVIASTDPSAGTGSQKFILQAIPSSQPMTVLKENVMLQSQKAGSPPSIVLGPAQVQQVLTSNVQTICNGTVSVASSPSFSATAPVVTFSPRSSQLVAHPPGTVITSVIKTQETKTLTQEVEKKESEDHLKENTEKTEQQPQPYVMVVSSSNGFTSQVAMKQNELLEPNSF
Experiment [6] deals with T5, EHF (Homo sapiens, UniProt Q9NZC4 1-300).
T5 sequence: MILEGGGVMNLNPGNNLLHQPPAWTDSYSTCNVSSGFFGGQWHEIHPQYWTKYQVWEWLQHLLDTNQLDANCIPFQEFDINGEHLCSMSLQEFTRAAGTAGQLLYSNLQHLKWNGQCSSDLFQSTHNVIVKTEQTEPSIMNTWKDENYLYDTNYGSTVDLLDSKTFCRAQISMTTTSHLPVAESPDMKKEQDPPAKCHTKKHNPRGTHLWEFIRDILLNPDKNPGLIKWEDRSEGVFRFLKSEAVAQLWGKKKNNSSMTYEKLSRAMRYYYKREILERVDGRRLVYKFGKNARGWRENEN
To be noted: protein: recombinant; tags: N-terminal GST; dsDNA, one strand shown. A digest of the protocol: as §1

The target of experiment [7] is SPI1 (Homo sapiens, UniProt P17947 1-270). To be noted: protein: recombinant; tags: N-terminal GST; dsDNA, one strand shown. A digest of the protocol:
as §1

The target of experiment [8] is T6, ELK3 (Homo sapiens, UniProt P41970 1-407).
T6 sequence: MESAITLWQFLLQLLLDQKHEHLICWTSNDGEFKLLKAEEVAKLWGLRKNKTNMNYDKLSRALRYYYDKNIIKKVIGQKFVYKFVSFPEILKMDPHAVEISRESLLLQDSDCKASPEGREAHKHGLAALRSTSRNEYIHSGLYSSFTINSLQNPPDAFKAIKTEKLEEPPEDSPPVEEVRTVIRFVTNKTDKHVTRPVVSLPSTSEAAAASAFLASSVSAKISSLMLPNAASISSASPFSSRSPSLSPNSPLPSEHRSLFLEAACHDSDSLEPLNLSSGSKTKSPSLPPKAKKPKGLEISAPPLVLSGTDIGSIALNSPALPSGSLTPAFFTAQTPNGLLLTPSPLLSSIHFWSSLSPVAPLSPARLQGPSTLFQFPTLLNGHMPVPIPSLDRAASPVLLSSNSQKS
To be noted: protein: recombinant; tags: N-terminal GST; dsDNA, one strand shown. An outline of the steps:
as §1

Experiment [9] deals with T7, FEV (Homo sapiens, UniProt Q99581 1-238).
T7 sequence: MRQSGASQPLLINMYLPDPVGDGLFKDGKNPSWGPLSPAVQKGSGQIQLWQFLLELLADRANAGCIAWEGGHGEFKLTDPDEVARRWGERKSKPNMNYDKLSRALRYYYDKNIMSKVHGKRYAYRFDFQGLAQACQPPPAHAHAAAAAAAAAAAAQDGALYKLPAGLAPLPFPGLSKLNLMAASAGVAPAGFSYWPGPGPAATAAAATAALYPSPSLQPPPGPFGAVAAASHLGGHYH
To be noted: protein: recombinant; tags: N-terminal GST; dsDNA, one strand shown. An outline of the steps:
as §1

Experiment [10] has as its target ETV5 (Homo sapiens, UniProt P41161 1-510). To be noted: protein: recombinant; tags: N-terminal GST; dsDNA, one strand shown. A digest of the protocol: as §1
Experiment [11] addresses HSF1 (Homo sapiens, UniProt Q00613 1-529). To be noted: protein: recombinant; tags: N-terminal GST; chain copies: 3; dsDNA, one strand shown. An outline of the steps: as §1
The target in experiment [12] is T8, SPIC (Homo sapiens, UniProt Q8N5J4 1-248).
T8 sequence: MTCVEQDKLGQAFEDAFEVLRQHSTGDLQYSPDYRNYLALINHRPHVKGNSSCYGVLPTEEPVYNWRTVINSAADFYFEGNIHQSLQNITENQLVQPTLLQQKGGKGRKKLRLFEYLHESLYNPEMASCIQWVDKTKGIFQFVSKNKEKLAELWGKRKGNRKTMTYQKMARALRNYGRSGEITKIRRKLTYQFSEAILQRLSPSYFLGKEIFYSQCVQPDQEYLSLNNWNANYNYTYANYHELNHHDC
To be noted: protein: recombinant; tags: N-terminal GST; dsDNA, one strand shown. An outline of the steps:
as §1

Experiment [13] concerns the target ELF4 (Homo sapiens, UniProt Q99607 1-663). To be noted: protein: recombinant; tags: N-terminal GST; dsDNA, one strand shown. An outline of the steps: as §1
For experiment [14], the target named is T9, ELK4 (Homo sapiens, UniProt P28324-2 1-405).
T9 sequence: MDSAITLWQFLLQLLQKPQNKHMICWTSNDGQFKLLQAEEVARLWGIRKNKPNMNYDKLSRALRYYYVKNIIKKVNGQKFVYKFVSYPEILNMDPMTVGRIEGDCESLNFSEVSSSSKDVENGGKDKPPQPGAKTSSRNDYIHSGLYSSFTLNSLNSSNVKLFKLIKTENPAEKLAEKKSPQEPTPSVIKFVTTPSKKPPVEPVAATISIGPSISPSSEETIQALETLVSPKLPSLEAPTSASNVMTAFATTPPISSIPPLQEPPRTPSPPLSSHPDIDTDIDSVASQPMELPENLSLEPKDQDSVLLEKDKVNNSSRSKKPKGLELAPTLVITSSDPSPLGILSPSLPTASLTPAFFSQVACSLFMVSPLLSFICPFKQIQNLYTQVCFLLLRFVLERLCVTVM
To be noted: protein: recombinant; tags: N-terminal GST; dsDNA, one strand shown. An outline of the steps: as §1

The target in experiment [15] is T10, ETV2 (Homo sapiens, UniProt O00321 1-342).
T10 sequence: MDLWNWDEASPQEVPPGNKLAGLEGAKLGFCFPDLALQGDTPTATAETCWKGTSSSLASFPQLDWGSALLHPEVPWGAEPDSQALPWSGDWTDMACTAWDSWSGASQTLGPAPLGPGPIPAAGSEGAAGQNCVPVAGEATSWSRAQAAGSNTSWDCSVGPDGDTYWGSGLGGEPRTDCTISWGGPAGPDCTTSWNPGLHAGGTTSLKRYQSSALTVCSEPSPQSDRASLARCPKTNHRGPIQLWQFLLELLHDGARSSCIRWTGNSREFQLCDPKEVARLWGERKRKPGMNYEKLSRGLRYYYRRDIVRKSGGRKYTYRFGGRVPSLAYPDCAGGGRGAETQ
To be noted: protein: recombinant; tags: N-terminal GST; dsDNA, one strand shown. A digest of the protocol: as §1

The target of experiment [16] is T11, ELF3 (Homo sapiens, UniProt P78545 1-371).
T11 sequence: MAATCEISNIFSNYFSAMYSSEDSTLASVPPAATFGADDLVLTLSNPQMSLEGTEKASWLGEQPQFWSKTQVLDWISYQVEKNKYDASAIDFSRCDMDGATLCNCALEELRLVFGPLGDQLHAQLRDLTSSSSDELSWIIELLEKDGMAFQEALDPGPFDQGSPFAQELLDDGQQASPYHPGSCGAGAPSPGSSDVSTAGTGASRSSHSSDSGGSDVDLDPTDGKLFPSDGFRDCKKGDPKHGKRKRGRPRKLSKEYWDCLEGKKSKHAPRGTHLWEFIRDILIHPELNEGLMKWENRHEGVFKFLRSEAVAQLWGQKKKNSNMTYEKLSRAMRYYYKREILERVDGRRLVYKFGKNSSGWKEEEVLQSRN
To be noted: protein: recombinant; tags: N-terminal GST; dsDNA, one strand shown. An outline of the steps:
as §1

Experiment [17] addresses CRX (Homo sapiens, UniProt O43186 1-299). To be noted: protein: recombinant; tags: N-terminal GST; dsDNA, one strand shown. An outline of the steps:
as §1

Experiment [18] deals with ETV1 (Homo sapiens, UniProt P50549 1-477). To be noted: protein: recombinant; tags: N-terminal GST; dsDNA, one strand shown. A digest of the protocol: as §1
Sequence of ETV1 (P50549 whole entry): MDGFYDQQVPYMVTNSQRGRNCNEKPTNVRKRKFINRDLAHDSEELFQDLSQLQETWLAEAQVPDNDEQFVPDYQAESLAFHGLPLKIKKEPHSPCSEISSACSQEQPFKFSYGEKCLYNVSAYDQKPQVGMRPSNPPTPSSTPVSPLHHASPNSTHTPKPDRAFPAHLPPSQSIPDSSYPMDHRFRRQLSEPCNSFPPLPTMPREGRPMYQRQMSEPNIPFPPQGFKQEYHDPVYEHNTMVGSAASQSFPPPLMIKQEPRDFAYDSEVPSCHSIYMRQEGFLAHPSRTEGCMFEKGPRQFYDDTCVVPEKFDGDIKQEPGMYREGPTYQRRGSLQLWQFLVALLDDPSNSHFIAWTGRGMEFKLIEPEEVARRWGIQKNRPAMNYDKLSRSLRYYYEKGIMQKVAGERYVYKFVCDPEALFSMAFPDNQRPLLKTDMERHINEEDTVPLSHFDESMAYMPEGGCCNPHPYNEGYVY

Sequence of HSF1 (Q00613 whole entry): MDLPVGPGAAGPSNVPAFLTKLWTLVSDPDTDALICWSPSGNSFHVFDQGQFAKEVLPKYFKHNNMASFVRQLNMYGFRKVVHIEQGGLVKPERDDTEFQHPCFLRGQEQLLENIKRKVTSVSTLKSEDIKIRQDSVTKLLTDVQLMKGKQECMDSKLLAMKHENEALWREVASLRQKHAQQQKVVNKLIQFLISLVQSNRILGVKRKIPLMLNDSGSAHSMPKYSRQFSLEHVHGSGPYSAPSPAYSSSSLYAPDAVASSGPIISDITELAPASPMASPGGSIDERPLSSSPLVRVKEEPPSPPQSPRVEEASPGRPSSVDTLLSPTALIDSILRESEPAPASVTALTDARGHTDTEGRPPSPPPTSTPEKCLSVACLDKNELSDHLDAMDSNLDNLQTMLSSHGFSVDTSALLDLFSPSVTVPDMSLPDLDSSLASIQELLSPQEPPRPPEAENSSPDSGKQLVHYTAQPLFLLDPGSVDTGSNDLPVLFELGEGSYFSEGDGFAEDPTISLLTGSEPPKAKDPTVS
Sequence of ELF4 (Q99607 whole entry): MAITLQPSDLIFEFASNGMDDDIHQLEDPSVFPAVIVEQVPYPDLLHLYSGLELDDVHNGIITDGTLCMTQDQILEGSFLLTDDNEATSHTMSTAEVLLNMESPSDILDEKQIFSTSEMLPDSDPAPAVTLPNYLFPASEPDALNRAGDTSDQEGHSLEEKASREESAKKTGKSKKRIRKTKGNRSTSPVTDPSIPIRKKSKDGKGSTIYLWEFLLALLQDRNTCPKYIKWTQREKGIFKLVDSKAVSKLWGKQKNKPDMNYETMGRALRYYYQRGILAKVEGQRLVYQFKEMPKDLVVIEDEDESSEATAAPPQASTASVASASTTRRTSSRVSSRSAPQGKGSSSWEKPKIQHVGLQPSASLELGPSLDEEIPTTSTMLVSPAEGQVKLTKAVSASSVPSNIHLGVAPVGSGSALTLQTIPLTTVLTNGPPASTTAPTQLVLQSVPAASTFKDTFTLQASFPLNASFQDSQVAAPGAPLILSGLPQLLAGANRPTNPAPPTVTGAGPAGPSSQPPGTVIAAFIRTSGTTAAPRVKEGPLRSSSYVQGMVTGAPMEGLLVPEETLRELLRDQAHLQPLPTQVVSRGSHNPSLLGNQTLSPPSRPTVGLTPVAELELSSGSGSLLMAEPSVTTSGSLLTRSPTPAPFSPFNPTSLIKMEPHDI
Sequence of CRX (O43186 whole entry): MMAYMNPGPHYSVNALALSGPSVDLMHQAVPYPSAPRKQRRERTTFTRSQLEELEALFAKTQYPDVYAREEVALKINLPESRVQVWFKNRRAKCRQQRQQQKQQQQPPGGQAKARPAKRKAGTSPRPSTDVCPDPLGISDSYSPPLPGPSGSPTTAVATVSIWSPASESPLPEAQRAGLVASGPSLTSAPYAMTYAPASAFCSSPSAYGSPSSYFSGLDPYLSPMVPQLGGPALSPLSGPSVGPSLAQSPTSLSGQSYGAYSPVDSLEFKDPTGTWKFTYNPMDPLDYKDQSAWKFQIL
Sequence of ETV5 (P41161 whole entry): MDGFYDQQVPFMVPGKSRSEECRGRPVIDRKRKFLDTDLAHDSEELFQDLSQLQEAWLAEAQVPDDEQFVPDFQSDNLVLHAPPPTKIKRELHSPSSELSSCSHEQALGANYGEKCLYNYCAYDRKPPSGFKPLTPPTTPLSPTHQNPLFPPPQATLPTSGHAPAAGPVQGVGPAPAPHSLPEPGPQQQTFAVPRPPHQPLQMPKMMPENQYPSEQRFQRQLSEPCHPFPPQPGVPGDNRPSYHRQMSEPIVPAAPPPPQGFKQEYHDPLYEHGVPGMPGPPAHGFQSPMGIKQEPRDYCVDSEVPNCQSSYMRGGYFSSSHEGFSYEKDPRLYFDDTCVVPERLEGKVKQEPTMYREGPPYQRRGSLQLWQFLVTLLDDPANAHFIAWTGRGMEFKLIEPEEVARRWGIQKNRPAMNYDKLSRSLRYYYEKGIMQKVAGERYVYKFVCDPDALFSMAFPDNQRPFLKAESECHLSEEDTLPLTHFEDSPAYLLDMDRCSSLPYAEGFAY

AAGCAG: the binding signal in experiment [1] was 1.1 fold enrichment (6-mer frequency, TF over GST control); in [2], 1.14 fold enrichment (6-mer frequency, TF over GST control); in [3] it was 1.13 fold enrichment (6-mer frequency, TF over GST control); in experiment [4], 1.11 fold enrichment (6-mer frequency, TF over GST control); in experiment [5], 1.12 fold enrichment (6-mer frequency, TF over GST control); in experiment [6], 1.12 fold enrichment (6-mer frequency, TF over GST control). In addition, the binding signal in experiment [7] is 1.24 fold enrichment (6-mer frequency, TF over GST control); in experiment [8], 1.23 fold enrichment (6-mer frequency, TF over GST control); in experiment [9], 1.09 fold enrichment (6-mer frequency, TF over GST control); in experiment [10], 1.18 fold enrichment (6-mer frequency, TF over GST control); in experiment [11] it was 1.05 fold enrichment (6-mer frequency, TF over GST control); in [12] it was 1.09 fold enrichment (6-mer frequency, TF over GST control). The binding signal was 1.12 fold enrichment (6-mer frequency, TF over GST control) in experiment [13]; 1.06 fold enrichment (6-mer frequency, TF over GST control) in experiment [14]; 1.13 fold enrichment (6-mer frequency, TF over GST control) in experiment [15]; 1.04 fold enrichment (6-mer frequency, TF over GST control) in experiment [16]; 1.11 fold enrichment (6-mer frequency, TF over GST control) in experiment [17]; 1.19 fold enrichment (6-mer frequency, TF over GST control) in experiment [18].
